# Test results from the supplement of paper PMC12340641.
# Where a name gives a salt, the structure may show the parent alone.
# Target: IKZF1 (dCK*-IKZF1 fusion in HEK293FT) (UniProt Q13422)
# Experiment: inhibition of IKZF1 HTRF signal (DMSO = 0%, pomalidomide 10 uM = 100%); higher = lower IKZF1 protein level
# Conditions: compound concentration: 5 uM, overnight (~20 h)
# How it was run: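 For percent inhibition of IKZF1 signal, each plate was normalised to vehicle and to a reference degrader. Cells were HEK293FT stably expressing an IKZF1 fusion, plated at 2000/well in 384-well format and treated overnight at 37 °C with 5 μM compound, one well each. Lysates were probed overnight with a commercial HTRF total-IKZF1 antibody kit, with the 665/620 nm ratio background-subtracted and vehicle and degrader fixed at 0% and 100%.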
# Chain of IKZF1 (dCK*-IKZF1 fusion in HEK293FT) (Q13422 whole entry, looked up, the tested form may be a part): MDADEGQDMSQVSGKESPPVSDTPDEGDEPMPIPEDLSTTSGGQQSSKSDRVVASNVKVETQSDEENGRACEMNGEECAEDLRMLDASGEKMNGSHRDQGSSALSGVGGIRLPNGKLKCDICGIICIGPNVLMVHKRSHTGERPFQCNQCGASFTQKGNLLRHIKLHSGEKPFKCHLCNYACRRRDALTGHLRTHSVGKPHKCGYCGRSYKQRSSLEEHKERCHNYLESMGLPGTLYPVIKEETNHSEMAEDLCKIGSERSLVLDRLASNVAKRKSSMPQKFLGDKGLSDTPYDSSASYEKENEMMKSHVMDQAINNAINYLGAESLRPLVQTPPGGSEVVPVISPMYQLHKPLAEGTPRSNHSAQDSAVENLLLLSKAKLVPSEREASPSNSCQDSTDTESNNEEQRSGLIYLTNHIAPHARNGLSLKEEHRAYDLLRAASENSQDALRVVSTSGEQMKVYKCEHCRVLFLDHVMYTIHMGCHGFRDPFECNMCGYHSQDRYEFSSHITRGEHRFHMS
row,SMILES,inhibition of IKZF1 HTRF signal
1,CCCCOc1ccc(-c2cncc(C(=O)NCc3cccnc3N3CCOCC3)c2)cc1Cl,-19.5%
2,Clc1cccc(Cl)c1CSc1nnc(-c2cnccn2)s1 [yoda-1],3.26%
3,Cc1cc(C2CCCCC2)n(O)c(=O)c1 [Ciclopirox],24.4%
4,CC(C)(C)c1ccc(C(O)CCCN2CCC(C(O)(c3ccccc3)c3ccccc3)CC2)cc1 (stereo unspecified),-24.6%
5,O=C1NCN(c2ccccc2)C12CCN(CCCC(c1ccc(F)cc1)c1ccc(F)cc1)CC2 [Fluspirilene],-2.73%
6,CCCCCCCCCCCCCCCC[N+](C)(C)CCN(Cc1ccc(OC)cc1)c1ncccn1 [thonzonium bromide],21%
7,COC(=O)Nc1nc2ccc(S(=O)c3ccccc3)cc2[nH]1 (stereo unspecified),5.34%
8,O=C(Nc1ccc2[nH]ccc2c1)c1ccccc1,-24.8%
9,COC1CCN(c2cccc(-c3cc(NC(C)=O)nc(-n4nc(C)cc4C)n3)n2)CC1,-25.1%
10,CC1(C)C(=O)N=C2C1=C(O)C(=O)c1ccccc12,80%
11,CC[C@]1(O)C[C@H]2CN(CCc3c([nH]c4ccccc34)[C@@](C(=O)OC)(c3cc4c(cc3OC)N(C)[C@H]3[C@@](O)(C(N)=O)[C@H](O)[C@]5(CC)C=CCN6CC[C@]43[C@@H]65)C2)C1 [Vindesine Sulfate],-14%
12,COC(=O)C1=C(C)NC(C)=C(C(=O)OCC(C)C)C1c1ccccc1[N+](=O)[O-] (stereo unspecified) [Nisoldipine],-28.1%
13,CCC(C)c1ccc(NC(=O)Cn2cnc3c2c(=O)n(C)c(=O)n3C)cc1 (stereo unspecified),-44.5%
14,O=S(=O)(O)CCCS(=O)(=O)O,17.9%
15,COc1ccc(NS(=O)(=O)c2ccc(N=Nc3ccc(O)c(C(=O)O)c3)cc2)nn1 [salazodine],-2.92%
16,COC(=O)Nc1nc2ccc(C(=O)c3ccccc3)cc2[nH]1,-12.9%
17,O=C1Nc2ccccc2/C1=C1/Nc2ccccc2/C1=N\O [indirubin-3-monoxime],-16.5%
18,O=C1Nc2cc(Br)ccc2/C1=C1/Nc2ccccc2/C1=N\O [3-inhibitor],-34.6%
19,Oc1c(Cl)cc(Cl)c(Cl)c1Cc1c(O)c(Cl)cc(Cl)c1Cl [Hexachlorophene],-78.9%

row,SMILES,inhibition of IKZF1 HTRF signal
1,Nc1ccc(-c2ccc3ncc4ccc(=O)n(-c5cccc(C(F)(F)F)c5)c4c3c2)cn1 [torin-2],66.5%
2,COc1ccc(CCN(C)CCc2ccc(OC)c(OC)c2)cc1OC,-8.39%
3,CNCCC(Oc1ccc(C(F)(F)F)cc1)c1ccccc1 (stereo unspecified) [Fluoxetine HCl],-26.7%
4,S=C(NCc1ccc2c(c1)OCO2)N1CCN(c2ncnc3c2oc2ccccc23)CC1 [Amuvatinib (MP-470)],-37.4%
5,O=C(O)c1ccccc1-c1c2cc(I)c(=O)c(I)c-2oc2c(I)c(O)c(I)cc12,23.2%
6,Cc1ccc2c(=O)c3ccccc3n(CCCN)c2c1C,-12.2%
7,O=C1NC(=O)/C(=C/c2ccc(-c3ccc(F)cc3O)o2)S1,-15.8%
8,CC[C@H](C)[C@H]1O[C@]2(CC[C@@H]1C)C[C@@H]1C[C@@H](C/C=C(\C)[C@@H](O[C@H]3C[C@H](OC)[C@@H](O[C@H]4C[C@H](OC)[C@@H](O)[C@H](C)O4)[C@H](C)O3)[C@@H](C)/C=C/C=C3\CO[C@@H]4[C@H](O)C(C)=CC(C(=O)O1)[C@]34O)O2 (stereo partly specified) [Ivermectin],-28.1%
9,C[C@H]1COC2=C1C(=O)C(=O)c1c2ccc2c1CCCC2(C)C [Cryptotanshinone],-30.9%
10,COc1cc(NC(=O)c2ccc(-c3ccc(Cl)cc3)o2)cc(OC)c1,-48.3%
11,Clc1ccc(COC(Cn2ccnc2)c2ccc(Cl)cc2Cl)c(Cl)c1 (stereo unspecified),-32.3%
12,CC[C@@]1(O)C(=O)OCc2c1cc1n(c2=O)Cc2cc3c(N)cccc3nc2-1 [9-aminocamptothecin],31.3%
13,Nc1ncnc2c1c(-c1cnc3[nH]ccc3c1)nn2C1CCCC1,-13.8%
14,Oc1c(Cl)cc(Cl)cc1Sc1cc(Cl)cc(Cl)c1O,7.52%
15,"Nc1ncnc2c1ncn2[C@@H]1O[C@H](COP(=O)(O)OP(=O)(O)OP(=O)(O)OP(=O)(O)OC[C@H]2O[C@@H](n3cnc4c(N)ncnc43)C(O)C2O)C(O)C1O (stereo partly specified) [P1,P4-DI(adenosine-5')tetraphosphate ammonium salt]",-38%
16,O=C1c2c(O)ccc(O)c2C(=O)c2c(NCCNCCO)ccc(NCCNCCO)c21,5.77%
17,CSc1ccc2c(c1)N(CCC1CCCCN1C)c1ccccc1S2 (stereo unspecified) [Thioridazine HCl],-1.96%
18,COc1cc(NS(C)(=O)=O)ccc1Nc1c2ccccc2nc2ccccc12,-14.1%
19,CC(C)(C)CC(C)(C)c1ccc(OCCOCC[N+](C)(C)Cc2ccccc2)cc1,16%

# System: HEK293FT dCK*-only
# Experiment: relative growth in counter assay (no AraC = 100%, AraC + DMSO = 0%); higher = more growth rescue independent of IKZF1
# Conditions: compound concentration: 5 uM; AraC concentration: 0.3 uM; overnight pretreatment + 4 days AraC
# How it was run: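 HEK293FT cells carrying only an engineered kinase construct were plated at 300 per well (384-well) and given 5 μM compound 2 h later. Following overnight at 37 °C, a nucleoside suicide substrate (0.3 μM) plus medium was added for 4 days. Hoechst 33342-stained nuclei were imaged and counted on day 5, with 100% assigned to wells without suicide substrate and 0% to substrate plus vehicle on each plate.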
row,SMILES,relative growth in counter assay
1,CCCCOc1ccc(-c2cncc(C(=O)NCc3cccnc3N3CCOCC3)c2)cc1Cl,-0.15%
2,Clc1cccc(Cl)c1CSc1nnc(-c2cnccn2)s1 [yoda-1],-3.89%
3,Cc1cc(C2CCCCC2)n(O)c(=O)c1 [Ciclopirox],-31.2%
4,CC(C)(C)c1ccc(C(O)CCCN2CCC(C(O)(c3ccccc3)c3ccccc3)CC2)cc1 (stereo unspecified),-9.63%
5,O=C1NCN(c2ccccc2)C12CCN(CCCC(c1ccc(F)cc1)c1ccc(F)cc1)CC2 [Fluspirilene],5.04%
6,CCCCCCCCCCCCCCCC[N+](C)(C)CCN(Cc1ccc(OC)cc1)c1ncccn1 [thonzonium bromide],-31%
7,COC(=O)Nc1nc2ccc(S(=O)c3ccccc3)cc2[nH]1 (stereo unspecified),-12.6%
8,O=C(Nc1ccc2[nH]ccc2c1)c1ccccc1,-3.62%
9,COC1CCN(c2cccc(-c3cc(NC(C)=O)nc(-n4nc(C)cc4C)n3)n2)CC1,7.56%
10,CC1(C)C(=O)N=C2C1=C(O)C(=O)c1ccccc12,-34.8%
11,CC[C@]1(O)C[C@H]2CN(CCc3c([nH]c4ccccc34)[C@@](C(=O)OC)(c3cc4c(cc3OC)N(C)[C@H]3[C@@](O)(C(N)=O)[C@H](O)[C@]5(CC)C=CCN6CC[C@]43[C@@H]65)C2)C1 [Vindesine Sulfate],-34.3%
12,COC(=O)C1=C(C)NC(C)=C(C(=O)OCC(C)C)C1c1ccccc1[N+](=O)[O-] (stereo unspecified) [Nisoldipine],-8.81%
13,CCC(C)c1ccc(NC(=O)Cn2cnc3c2c(=O)n(C)c(=O)n3C)cc1 (stereo unspecified),-2.66%
14,O=S(=O)(O)CCCS(=O)(=O)O,1.16%
15,COc1ccc(NS(=O)(=O)c2ccc(N=Nc3ccc(O)c(C(=O)O)c3)cc2)nn1 [salazodine],6.32%
16,COC(=O)Nc1nc2ccc(C(=O)c3ccccc3)cc2[nH]1,-32.6%
17,O=C1Nc2ccccc2/C1=C1/Nc2ccccc2/C1=N\O [indirubin-3-monoxime],4.61%
18,O=C1Nc2cc(Br)ccc2/C1=C1/Nc2ccccc2/C1=N\O [3-inhibitor],-10.1%
19,Oc1c(Cl)cc(Cl)c(Cl)c1Cc1c(O)c(Cl)cc(Cl)c1Cl [Hexachlorophene],0.51%

row,SMILES,relative growth in counter assay
1,Nc1ccc(-c2ccc3ncc4ccc(=O)n(-c5cccc(C(F)(F)F)c5)c4c3c2)cn1 [torin-2],-34.6%
2,COc1ccc(CCN(C)CCc2ccc(OC)c(OC)c2)cc1OC,5.51%
3,CNCCC(Oc1ccc(C(F)(F)F)cc1)c1ccccc1 (stereo unspecified) [Fluoxetine HCl],-5.41%
4,S=C(NCc1ccc2c(c1)OCO2)N1CCN(c2ncnc3c2oc2ccccc23)CC1 [Amuvatinib (MP-470)],-17.4%
5,O=C(O)c1ccccc1-c1c2cc(I)c(=O)c(I)c-2oc2c(I)c(O)c(I)cc12,-0.87%
6,Cc1ccc2c(=O)c3ccccc3n(CCCN)c2c1C,-35.5%
7,O=C1NC(=O)/C(=C/c2ccc(-c3ccc(F)cc3O)o2)S1,-7.95%
8,CC[C@H](C)[C@H]1O[C@]2(CC[C@@H]1C)C[C@@H]1C[C@@H](C/C=C(\C)[C@@H](O[C@H]3C[C@H](OC)[C@@H](O[C@H]4C[C@H](OC)[C@@H](O)[C@H](C)O4)[C@H](C)O3)[C@@H](C)/C=C/C=C3\CO[C@@H]4[C@H](O)C(C)=CC(C(=O)O1)[C@]34O)O2 (stereo partly specified) [Ivermectin],-2.12%
9,C[C@H]1COC2=C1C(=O)C(=O)c1c2ccc2c1CCCC2(C)C [Cryptotanshinone],0.04%
10,COc1cc(NC(=O)c2ccc(-c3ccc(Cl)cc3)o2)cc(OC)c1,14.9%
11,Clc1ccc(COC(Cn2ccnc2)c2ccc(Cl)cc2Cl)c(Cl)c1 (stereo unspecified),-7.63%
12,CC[C@@]1(O)C(=O)OCc2c1cc1n(c2=O)Cc2cc3c(N)cccc3nc2-1 [9-aminocamptothecin],-33.7%
13,Nc1ncnc2c1c(-c1cnc3[nH]ccc3c1)nn2C1CCCC1,-33.6%
14,Oc1c(Cl)cc(Cl)cc1Sc1cc(Cl)cc(Cl)c1O,-3.52%
15,"Nc1ncnc2c1ncn2[C@@H]1O[C@H](COP(=O)(O)OP(=O)(O)OP(=O)(O)OP(=O)(O)OC[C@H]2O[C@@H](n3cnc4c(N)ncnc43)C(O)C2O)C(O)C1O (stereo partly specified) [P1,P4-DI(adenosine-5')tetraphosphate ammonium salt]",5.12%
16,O=C1c2c(O)ccc(O)c2C(=O)c2c(NCCNCCO)ccc(NCCNCCO)c21,-35.5%
17,CSc1ccc2c(c1)N(CCC1CCCCN1C)c1ccccc1S2 (stereo unspecified) [Thioridazine HCl],-2.48%
18,COc1cc(NS(C)(=O)=O)ccc1Nc1c2ccccc2nc2ccccc12,-35.1%
19,CC(C)(C)CC(C)(C)c1ccc(OCCOCC[N+](C)(C)Cc2ccccc2)cc1,-7.09%
